Test results published in PubChem BioAssay (NCATS).
Active and inactive are the calls of the source. The call rests on the fitted dose curve.

Settings: Ebola virus entry assay, blue channel fluorescence

**Q.** With `Cc1nnc(C(C)C)n1C1C[C@H]2CC[C@@H](C1)N2CC[C@H](NC(=O)C1CCC(F)(F)CC1)c1ccccc1` (some centres not stated) as the molecule, how does the outcome read?
**A.** inactive

**Q.** With `Cc1noc(NS(=O)(=O)c2ccc(N)cc2)c1C` as the molecule, how does the outcome read?
**A.** inactive

**Q.** For `C[N+]1(C)CCCC(OC(=O)C(O)(c2ccccc2)c2ccccc2)C1` (configuration not stated), which outcome is on record?
**A.** inactive

**Q.** For `CC(C)(O/N=C(\C(=O)N[C@@H]1C(=O)N2C(C(=O)[O-])=C(C[n+]3ccccc3)CS[C@H]12)c1csc(N)n1)C(=O)O`, which outcome is on record?
**A.** inactive

**Q.** Which outcome does the source give for `CCN(CC)C(=O)[C@]1(c2ccccc2)C[C@@H]1CN` here?
**A.** inactive

**Q.** With `NS(=O)(=O)c1cc(Cl)c(Cl)c(S(N)(=O)=O)c1` as the molecule, how does the outcome read?
**A.** inactive

**Q.** With `CCN1CC(CCN2CCOCC2)C(c2ccccc2)(c2ccccc2)C1=O` (configuration not stated) as the molecule, how does the outcome read?
**A.** inactive

**Q.** For `Nc1nc(Cl)nc2c1ncn2[C@@H]1O[C@H](CO)[C@@H](O)[C@@H]1F`, which outcome is on record?
**A.** inactive

**Q.** For `CCCCC(=O)N(Cc1ccc(-c2ccccc2-c2nn[nH]n2)cc1)[C@@H](C(=O)O)C(C)C`, which outcome is on record?
**A.** inactive

**Q.** Which outcome does the source give for `NC(=O)N1c2ccccc2C=Cc2ccccc21` here?
**A.** inactive

**Q.** For `S=c1nc[nH]c2nc[nH]c12`, which outcome is on record?
**A.** inactive

**Q.** With `C=C1C(=C/C=C2\CCC[C@]3(C)[C@@H]([C@H](C)CCCC(C)(C)O)CC[C@@H]23)C[C@@H](O)C[C@@H]1O` as the molecule, how does the outcome read?
**A.** inactive

**Q.** Which outcome does the source give for `C=CC(N)CCC(=O)O` (configuration not stated) here?
**A.** inactive

**Q.** For `O=C(O)C[C@H](O)C[C@H](O)/C=C/c1c(C2CC2)nc2ccccc2c1-c1ccc(F)cc1`, which outcome is on record?
**A.** inactive

**Q.** Which outcome does the source give for `CO[C@H]1C=CO[C@@]2(C)Oc3c(C)c(O)c4c(O)c(c(/C=N/N5CCN(C6CCCC6)CC5)c(O)c4c3C2=O)NC(=O)/C(C)=C\C=C[C@H](C)[C@H](O)[C@@H](C)[C@@H](O)[C@@H](C)[C@H](OC(C)=O)[C@@H]1C` here?
**A.** inactive

**Q.** For `CCOC(=O)[C@H](CCc1ccccc1)N[C@H]1CCCN2CCC[C@@H](C(=O)O)N2C1=O`, which outcome is on record?
**A.** inactive

**Q.** With `OCC(S)CS` (configuration not stated) as the molecule, how does the outcome read?
**A.** inactive

**Q.** For `Nc1ccc(C(=O)O)c(O)c1`, which outcome is on record?
**A.** inactive

**Q.** Which AC50 does the source give for `CN1[C@@H]2CC[C@H]1CC(OC(c1ccccc1)c1ccccc1)C2` (some centres not stated) here?
**A.** 5.01 µM (active)

**Q.** For `CCCCCCCN(CC)CCCC(O)c1ccc(NS(C)(=O)=O)cc1` (configuration not stated), which outcome is on record?
**A.** inactive

**Q.** For `CCOC(=O)CCC(=O)O[C@H]1[C@H](O[C@@H]2[C@@H](C)[C@H](O[C@H]3C[C@@](C)(OC)[C@@H](O)[C@H](C)O3)[C@@H](C)C(=O)O[C@H](CC)[C@@](C)(O)[C@H](O)[C@@H](C)C(=O)[C@H](C)C[C@@]2(C)O)O[C@H](C)C[C@@H]1N(C)C`, which outcome is on record?
**A.** inactive

**Q.** For `CO[C@H]1C[C@@H]2CC[C@@H](C)[C@@](O)(O2)C(=O)C(=O)N2CCCC[C@@H]2C(=O)O[C@H]([C@@H](C)C[C@@H]2CC[C@H](O)[C@H](OC)C2)CC(=O)[C@H](C)C=C(C)[C@@H](O)[C@@H](OC)C(=O)[C@H](C)C[C@H](C)C=CC=CC=C1C`, which outcome is on record?
**A.** inactive

**Q.** Which outcome does the source give for `CC(C)NCC(O)c1ccc(NS(C)(=O)=O)cc1` (configuration not stated) here?
**A.** inactive

**Q.** For `CC(C)[C@H]1C(=O)N2CCC[C@H]2[C@]2(O)O[C@](NC(=O)[C@@H]3C[C@@H]4c5cccc6[nH]cc(c56)C[C@H]4N(C)C3)(C(C)C)C(=O)N12`, which outcome is on record?
**A.** inactive

**Q.** For `CC=CC1=C(C(=O)O)N2C(=O)[C@H](NC(=O)[C@H](N)c3ccc(O)cc3)[C@@H]2SC1`, which outcome is on record?
**A.** inactive

**Q.** For `C=CC1=C(C(=O)O)N2C(=O)[C@@H](NC(=O)/C(=N/OCC(=O)O)c3csc(N)n3)[C@H]2SC1` (stereo in doubt), which outcome is on record?
**A.** inactive

**Q.** For `C[C@@H]1O[C@@H]1P(=O)(O)O`, which outcome is on record?
**A.** inactive

**Q.** Which AC50 does the source give for `CC[C@H]1OC(=O)[C@H](C)[C@@H](O[C@H]2C[C@@](C)(OC)[C@@H](O)[C@H](C)O2)[C@H](C)[C@@H](O[C@@H]2O[C@H](C)C[C@H](N(C)C)[C@@H]2O)[C@](C)(O)C[C@@H](C)CN(C)[C@H](C)[C@@H](O)[C@]1(C)O` here?
**A.** 2.51 µM (active)

**Q.** Which outcome does the source give for `COc1ccc2c(c1)C13CCCC[C@@H]1C(C2)N(C)CC3` (some centres not stated) here?
**A.** inactive

**Q.** With `CO[C@@H]1[C@@H](O[C@@H]2O[C@H](C)[C@@H](O[C@H]3C[C@@](C)(O)[C@@H](O)[C@H](C)O3)[C@H](N(C)C)[C@H]2O)[C@@H](CC=O)C[C@@H](C)[C@@H](O[C@@H]2CC[C@H](N(C)C)[C@@H](C)O2)/C=C/C=C/C[C@@H](C)OC(=O)C[C@H]1O` as the molecule, how does the outcome read?
**A.** inactive

**Q.** For `CC(C)CN(C[C@@H](O)[C@H](Cc1ccccc1)NC(=O)O[C@@H]1CCOC1)S(=O)(=O)c1ccc(N)cc1`, which outcome is on record?
**A.** inactive

**Q.** For `CC(C)[C@H](N)C(=O)OCC(CO)OCn1cnc2c(=O)[nH]c(N)nc21` (some centres not stated), which outcome is on record?
**A.** inactive
